Bioassay records deposited in PubChem BioAssay by National Center for Advancing Translational Sciences (NCATS).
D1 agonist = human D1 receptor agonism | 360,000 tested, 1% active | activation, % at 2 µM | P21728 | AID 504660 | HEK293 T-REx D1 cells, calcium flux, agonist mode; further: 0% is about no effect
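Tetracycline-induced HEK293 TREx D1 cells, force-coupled to calcium signalling, were dye-loaded with a no-wash calcium kit. Compound was pin-added after a 10 s baseline. Fluorescence was read kinetically at 1 cycle/s for 180 s, with calcium rises flagged as agonism.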
TRHR agonist = TRH receptor (human) agonism; P34981; TRHR cells, calcium flux fluo-8, FDSS agonist mode; activation, % at 2 µM; 360,000 tested, 0.18% active; further: 0% is about no effect
Target sequence (P34981 whole entry, looked up): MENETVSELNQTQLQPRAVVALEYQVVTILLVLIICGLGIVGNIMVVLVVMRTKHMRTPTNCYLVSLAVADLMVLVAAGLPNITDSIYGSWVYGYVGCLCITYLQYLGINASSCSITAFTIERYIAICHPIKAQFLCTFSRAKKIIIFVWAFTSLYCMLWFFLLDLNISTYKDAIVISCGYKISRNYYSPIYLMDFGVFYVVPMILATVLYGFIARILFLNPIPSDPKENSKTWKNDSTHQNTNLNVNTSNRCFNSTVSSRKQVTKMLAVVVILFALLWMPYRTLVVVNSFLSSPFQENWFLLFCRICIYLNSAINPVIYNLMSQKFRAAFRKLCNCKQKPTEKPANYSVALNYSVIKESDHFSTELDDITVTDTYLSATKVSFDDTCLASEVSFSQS
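Steps: seed TRHR cells overnight; add fluo-8 no-wash Ca dye, RT 30 min–1.5 h; record 10 s baseline; pin-transfer compounds; monitor fluorescence 1 cycle/s for the agonist window. Calcium increases flag candidate agonists.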
TRHR enhancer = allosterically enhances the human TRH receptor. P34981. TRHR cells, fluo-8 calcium fluorescence, EC20 TRH enhancement. enhancement, % at 2 µM. 360,000 tested, 0.66% active. AID 493056; in the data active means enhancement above about 30%; further: 0% is about no effect
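TRHR-expressing cells loaded with fluo-8 calcium dye were read kinetically (ex 480/em 530) during compound addition, then stimulated with an EC20 of TRH (10 nM final). Enhancement of the Gq-mediated intracellular calcium response was scored.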
D1 PAM = potentiators of human D1 dopamine receptor; potentiation, % at 10 µM; HEK293 TREx D1 cells, calcium flux, dopamine EC20 potentiation; P21728; AID 504651; 360,000 tested, 0.036% active; in the data active means potentiation above about 30%; further: 0% is about no effect
D1 antagonist = human D1 dopamine receptor antagonism. HEK293 TREx D1 cells, calcium flux, dopamine EC80; active compounds read low. activity change, negative = inhibition, % at 10 µM. 360,000 tested, 3.2% active. AID 504652; in the data active means activity change below about -30%; further: on the % scale 0 is the no-effect control and ±100 the full control effect
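Tetracycline-induced HEK293 T-REx cells with force-coupled D1 receptor were loaded with a no-wash calcium dye. Compound was added after a 10 s baseline and read kinetically for 180 s; EC80 dopamine was then added and calcium flux followed another 180 s.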
Numbers without * were called inactive. Sampled rows, rich in hits. Any-hit rate of the full collection: about 4.7%. Unless noted, no stated cut-off is given here; in the data, active means activation above about 30%; inactive means the rest.

For CCOC(=O)c1sc2nc(C)nc(NCc3ccc(F)cc3)c2c1C the results were D1 agonist 4, TRHR agonist 1, TRHR enhancer 2, D1 PAM 1 and D1 antagonist 3.
Cn1c(SCc2c(F)cccc2Cl)nc2c(c1=O)SCC2 was read as D1 agonist 2, TRHR agonist -1, TRHR enhancer -8, D1 PAM -8 and D1 antagonist -31*.
For Cc1ccccc1C(=O)NCc1nc2cccnc2n1Cc1ccccc1 the results were D1 agonist -1, TRHR agonist 1, TRHR enhancer -2, D1 PAM -3 and D1 antagonist 6.
For O=C(NCc1ccccc1Cl)NCc1noc2ccccc12 the results were D1 agonist 1, TRHR agonist 0, TRHR enhancer 0, D1 PAM -4 and D1 antagonist -2.
For COc1ccccc1CN(Cc1ccco1)S(=O)(=O)c1ccc(-n2cnnn2)c(OC)c1 the results were D1 agonist 9, TRHR agonist 1, TRHR enhancer 1, D1 PAM -10 and D1 antagonist -33*.
`CCc1ccc(Sc2cc(C(=O)NCCCN3CCCC(C)C3)c3ccccc3n2)cc1` (stereo not given) gave D1 agonist 36*, TRHR agonist 1, TRHR enhancer 2, D1 PAM 0 and D1 antagonist -22.
CCN(c1ccc(C)cc1C)S(=O)(=O)c1nnc(NC(=O)c2ccccc2OC)s1 was read as D1 agonist -2, TRHR agonist 0, TRHR enhancer 3, D1 PAM -1 and D1 antagonist -24.
Cc1cc(C)c(S(=O)(=O)NCC(c2ccco2)N2CCN(c3ccccc3)CC2)c(C)c1 (stereo not given) was read as D1 agonist -2, TRHR agonist 0, TRHR enhancer -9 and D1 PAM -5.
For Cn1ccc2cc(S(=O)(=O)N3CCCN(C(=O)Nc4ccccc4Br)CC3)ccc21 the results were D1 agonist 6, TRHR agonist 0, TRHR enhancer 5, D1 PAM 0 and D1 antagonist 8.
For Cc1cccc(N2CCN(C(=O)c3ccc4nc[nH]c4c3)CC2)c1C the results were D1 agonist 20, TRHR agonist -1, TRHR enhancer 2, D1 PAM -7 and D1 antagonist -46*.
Screening COc1ccc(NS(=O)(=O)c2ccc3c(c2)NC(=O)CCS3)cc1Cl returned D1 agonist 5, TRHR agonist 0, TRHR enhancer 3, D1 PAM 4 and D1 antagonist -39*.
CCOC(=O)c1cnc2cc(C(F)(F)F)ccc2c1Nc1cc(C)ccc1OC was read as D1 agonist 2, TRHR agonist -3, TRHR enhancer 1, D1 PAM 1 and D1 antagonist 0.
`Cc1ccc(-c2csc3nnc(SCC(=O)N4CCN(Cc5ccccc5)CC4)n23)cc1` gave D1 agonist 1, TRHR agonist 0, TRHR enhancer 0, D1 PAM -3 and D1 antagonist 15.
COc1cccc(CNC(=O)c2ccc(CN3CC(=O)N4CCCCC4C3=O)cc2)c1 (stereo not given) was read as D1 agonist 0, TRHR agonist -1, TRHR enhancer 14, D1 PAM -2 and D1 antagonist -1.
CCCNC(=O)/C=C/c1ccc(C(C)C)cc1 was read as D1 agonist 0, TRHR agonist -1, TRHR enhancer 35*, D1 PAM -1 and D1 antagonist 4.
Screening COc1ccc(C(=O)NC2CC3CCCC(C2)N3Cc2ccccc2)cc1 (stereo not given) returned D1 agonist 2, TRHR agonist 0, TRHR enhancer 4, D1 PAM -12 and D1 antagonist -49*.
CCN(CC)CCNC(=O)c1cc2c(-c3ccc(Cl)cc3)nn(C)c2s1 was read as D1 agonist 6, TRHR agonist 2, TRHR enhancer 6, D1 PAM 0 and D1 antagonist 8.
`CCOCCCNC(=O)CCCn1nc(C)n2c(cc3sccc32)c1=O` gave D1 agonist -1, TRHR agonist 0, TRHR enhancer -1, D1 PAM -7 and D1 antagonist -39*.
For Cc1cccc(C(=O)NC(=S)NNC(=O)c2ccccc2Cl)c1 the results were D1 agonist 301*, TRHR agonist 35*, TRHR enhancer -1, D1 PAM -4 and D1 antagonist -35*.
Screening COc1ccccc1NC(=O)Cn1c([N+](=O)[O-])cnc1C returned D1 agonist 4, TRHR agonist 0, TRHR enhancer -8, D1 PAM 1 and D1 antagonist 5.
For CCOC(=O)C1CCCN(c2nc3c(S(=O)(=O)c4ccc(C)c(C)c4)nnn3c3ccc(Cl)cc23)C1 (stereo not given) the results were D1 agonist 1, TRHR agonist 0, TRHR enhancer 7, D1 PAM -3 and D1 antagonist -13.
Screening CCOC(=O)c1c(NC(=O)COC)sc(C)c1C returned D1 agonist -1, TRHR agonist 0, TRHR enhancer -5, D1 PAM 0 and D1 antagonist 11.
Screening COc1ccc(F)cc1S(=O)(=O)N1CCN(c2ccccn2)CC1 returned D1 agonist 1, TRHR agonist 1, TRHR enhancer -7, D1 PAM 1 and D1 antagonist 10.
`Cc1ccccc1Cn1c(=O)n(CCCCC(=O)NCc2ccccc2Cl)c(=O)c2ccccc21` gave D1 agonist 0, TRHR agonist 0, TRHR enhancer -3, D1 PAM 1 and D1 antagonist 0.
For CC(C)CCn1c(N2CCOCC2)nc2c1c(=O)n(CC(N)=O)c(=O)n2C the results were D1 agonist 1, TRHR agonist 1, TRHR enhancer 6, D1 PAM -10 and D1 antagonist -58*.
For CCOC(=O)c1[nH]c2c(c1Cc1ccccc1)C(=O)CC(c1ccc(C(C)(C)C)cc1)C2 (stereo not given) the results were D1 agonist 4, TRHR agonist 2, TRHR enhancer 16, D1 PAM -1 and D1 antagonist 2.
For O=C(Nc1cc(Cl)ccc1Cl)c1ccc(-c2ccccc2)cc1 the results were D1 agonist 12, TRHR agonist 1, TRHR enhancer 9, D1 PAM -1 and D1 antagonist -34*.
CCC(=O)NCCSc1c[nH]c2ccccc12 was read as D1 agonist 0, TRHR agonist 0, TRHR enhancer 0, D1 PAM -5 and D1 antagonist -16.
